Most compounds without a hit are left out; they make up all but 3.2% or so of the library.
DNA Pol III inh – qHTS Assay for Inhibitors of DNA Polymerase III Holoenzyme System. reconstituted DNA polymerase III holoenzyme replication, biochemical. Potency, µM (series often up to 57.1 µM). 71,000 tested, 0.25% active. AID 603, 2007
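Reconstituted *E. coli* holoenzyme (0.35 nM Pol III, 1 nM beta, 154 nM SSB, 2 nM primase) was preincubated with compound for 15 min at RT. Synthesis on 1.4 nM ssM13Gori ran 35 min, then was stopped with PicoGreen/EDTA and read as dsDNA fluorescence.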
TSHR ag – qHTS Assay for Agonists of the Thyroid Stimulating Hormone Receptor | AID 926, 2007 | HEK293-CNG-TSHR cells (CNG channel as cAMP sensor), membrane potential dye, cAMP | Potency, µM (top dose mostly 57.1 µM), actives largely listed as activators | 73,000 tested, 0.48% active | Thyrotropin receptor (Homo sapiens), P16473; active means well fitted activation curve with a large enough effect in the main read-out, with a control signal flat, not every such curve was filed as active; inconclusive means small, poorly fitted or top-dose-only effect, or a change in a side signal; inactive means no such curve, though single readings can be large or run the other way; reference of the percent scale not stated here;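 further: the control signal comes from parental cells without the receptor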
Target sequence (P16473 whole entry, looked up): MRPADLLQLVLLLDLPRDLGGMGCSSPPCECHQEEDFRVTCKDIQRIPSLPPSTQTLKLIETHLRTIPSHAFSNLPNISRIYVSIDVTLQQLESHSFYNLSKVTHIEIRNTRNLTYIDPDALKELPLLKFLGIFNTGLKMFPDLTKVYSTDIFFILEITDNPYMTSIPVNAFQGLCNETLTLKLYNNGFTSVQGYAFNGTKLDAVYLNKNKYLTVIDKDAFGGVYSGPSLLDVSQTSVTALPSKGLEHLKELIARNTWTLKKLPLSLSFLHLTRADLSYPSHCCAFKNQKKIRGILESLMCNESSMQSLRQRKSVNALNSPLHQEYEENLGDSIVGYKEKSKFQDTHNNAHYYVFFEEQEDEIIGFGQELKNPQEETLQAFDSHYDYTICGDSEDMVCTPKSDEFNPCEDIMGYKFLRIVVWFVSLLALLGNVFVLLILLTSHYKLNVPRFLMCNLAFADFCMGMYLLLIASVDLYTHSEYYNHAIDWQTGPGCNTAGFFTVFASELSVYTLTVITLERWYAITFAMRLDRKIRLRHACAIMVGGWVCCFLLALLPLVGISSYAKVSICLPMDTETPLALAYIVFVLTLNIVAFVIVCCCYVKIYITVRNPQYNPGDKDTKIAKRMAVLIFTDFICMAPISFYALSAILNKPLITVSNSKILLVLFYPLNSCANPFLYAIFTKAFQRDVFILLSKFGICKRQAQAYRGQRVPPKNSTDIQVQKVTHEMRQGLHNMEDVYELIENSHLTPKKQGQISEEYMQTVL
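cAMP rise detected as CNG-channel membrane depolarization by fluorescent dye (emission 590 nm), 30 min after compound, following 60 min dye loading containing 100 uM RO 20-1724 at room temperature. Cells: TSHR/CNG HEK 293, with parental CNG HEK 293 as control.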
HEK293 cAMP cs – qHTS Assay for Agonists of the Thyroid Stimulating Hormone Receptor: Activators of Intracellular cAMP Concentrations in Parental HEK 293; parental HEK293 CNG cAMP sensor, membrane potential fluorescence; Potency, µM (top dose mostly 57.1 µM), hits mostly activators; 73,000 tested, 2.5% active; further: nearly all actives have a fitted effect of over 55% in size
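Parental HEK 293 cells stably expressing a cAMP-gated CNG channel were loaded with membrane potential dye containing 100 uM RO 20-1724 for 60 min. Compound added for 30 min; depolarization read as fluorescence intensity at 590 nm.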
YjeE inh – qHTS Assay for Inhibitors of YjeE; Potency, µM; purified YjeE enzyme, qHTS inhibition assay; tRNA threonylcarbamoyladenosine biosynthesis protein TsaE (Escherichia coli (strain …; 71,000 tested, 0.05% active
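Fluorescence polarization of a BODIPY Texas Red–ADP probe (2 uM) bound to purified YjeE (10 uM) was read after 15 min room-temperature incubation with compounds. Loss of polarization marks inhibitors; ADP serves as titrated control.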
BRCT PPI red – qHTS Assay for Inhibitors of BRCT-Phosphoprotein Interaction (Red Fluorophore); Breast cancer type 1 susceptibility protein (Homo sapiens), P38398; BRCT-phosphopeptide binding, red fluorescence polarization; Potency, µM (titrated, usually from 76.9 µM), usual class: inhibitors; 75,000 tested, 0.03% active; AID 892, 2007
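Fluorescence polarization: 100 nM His-tagged BRCA1 BRCT with 100 nM TAMRA-labelled phospho-BACH1 decapeptide, phosphate buffer pH 7.3 with 150 mM NaCl, DTT, 0.01% Tween 20; 12 min RT. Binding inhibition seen as FP decrease.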
BRCT PPI green – qHTS Assay for Inhibitors of BRCT-Phosphoprotein Interaction (Green Fluorophore); Breast cancer type 1 susceptibility protein (Homo sapiens), P38398; BRCA1 BRCT-phosphopeptide binding, green fluorescence polarization; Potency, µM (doses to about 76.9 µM), usual class: inhibitors; 75,000 tested, 0.05% active; AID 875, 2007
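Fluorescence polarization: His-tagged BRCT (~35 kDa BRCA1 C-terminus, 250 nM) bound to 100 nM fluorescein-labeled phosphorylated 10-aa BACH1 peptide, pH 7.3 phosphate buffer with DTT and Tween 20. Compounds incubated 12 min at room temperature; inhibition read as lowered polarization.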
A number is an active result; n = inactive; u = inconclusive; x = not tested or not shown; ! = not confirmed by another sample; [ ] = another dose, or the depositor's remark. Unless noted, the call rests on the fitted dose curve; in most records, active means well fitted curve in the direction sought with a large enough effect; inconclusive means small, poorly fitted or top-dose-only effect, or another doubt; inactive means no such curve, though single readings can be large; an effect the other way counts as inactive or inconclusive.

SMILES	DNA Pol III inh	TSHR ag	HEK293 cAMP cs	YjeE inh	BRCT PPI red	BRCT PPI green
Cc1ccc(C)c(-n2c(SCC(=O)Nc3nonc3C)nnc2-c2ccoc2C)c1	n	u	25.1µM	n	n	n
C[N+](C)(C)c1ccc([C@H](N)C(=O)O)cc1	n[11.4 µM]	n[11.4 µM]	n[11.4 µM]	n	n[15.4 µM]	n[15.4 µM]
COc1cccc(Cn2c(Oc3cccc(C)c3)nc3c2c(=O)n(C)c(=O)n3C)c1	n	u	25.1µM	n	n	n
COc1cccc(Cn2c(=O)c(-c3cc(F)cc(F)c3)nc3cnc(N(C)C)nc32)c1	n	u	u	n	n	n
C=CCn1c(SCC(=O)c2cccs2)nc2sc(CC)cc2c1=O	n	u	16µM	n	n	n
CN1CCN(c2ccnc(-c3ccccc3C(F)(F)F)n2)CC1	n	u	32µM	n	n	n
CCCOc1ccc(C2C(C(=O)OC)=CN(CCOC)C=C2C(=O)OC)cc1	n	u	25µM	n	n	n
Cc1nc(NC(C)c2ccccc2)c2oc3ccccc3c2n1 (configuration not stated)	u	u	15.8µM	n	n	n
COc1cccc2c(=O)n(CC(=O)NC3CCCC3)ccc12	n	1.26µM	n	n	n	n
NCc1nnn(Cc2ccccc2)c1N	n[11.4 µM]	n[11.4 µM]	n[11.4 µM]	n	n[15.4 µM]	n[15.4 µM]
CCc1nnc(NC(=O)CSc2nnc(COc3ccccc3)n2-c2ccc(C)cc2)s1	n	u	u	n	n	n
Cc1nnc(SCC(=O)c2cc(C)n(-c3ccc4c(c3)OCO4)c2C)s1	n	u	16µM	n	n	n
CC(C)CC(c1nnnn1Cc1ccco1)N1CCN(c2cccc(Cl)c2)CC1 (configuration not stated)	n	u	10µM	n	n	n
CCC(=O)N1CCN(c2nc(-c3ccccc3)c3c(c2C#N)CCCC3)CC1	n[11.4 µM]	u	4µM	n	n	n
COCC(C)n1c(C)cc(C(=O)COC(=O)c2c(NC(C)=O)sc(C)c2C)c1C (configuration not stated)	n	12.6µM	n	n	n	n
O[C@@H]1[C@@H]2c3cc4c(cc3CN3CCC(=C[C@@H]1O)[C@H]23)OCO4	n	n	n	n	n	n
CN(C)S(=O)(=O)c1cc(C(=O)NCCCn2ccc3ccccc32)ccc1Cl	n	u	25µM	n	n	n
CCOC(=O)c1cnn(-c2nc(-c3ccccc3)nc3c2COC(C)(C)C3)c1N	n	25µM	n	n	n	n
CN(C)c1ccc(C(c2nnnn2C(C)(C)C)N2CCc3ccccc3C2)cc1 (configuration not stated)	n	u	16µM	n	n	n
O=C(c1ccco1)N(CC1CCCO1)c1nc(-c2ccccc2)cs1 (configuration not stated)	n	u	u	n	n	n
Cc1ccc(/C=c2\sc3nc(-c4ccco4)nn3c2=O)o1	4µM	n[11.4 µM]	n	n	n	n
CCCCOc1ccccc1NC(=O)Cn1c(-c2nonc2N)nc2ccccc21	n	u	6.31µM	n	n	n
CC(=O)C1(O)C(C)CC2C3CCC4CC(O)CCC4(C)C3=CCC21C (configuration not stated)	n	u	13µM	n	n	n
CCCCOc1ccccc1Cn1c(=O)oc2ccc(C)cc21	n	u	15.8µM	n	n	n
N#Cc1cccc(NC(=O)N2CC3(CCN(C(=O)c4cc(C(F)(F)F)cc(C(F)(F)F)c4)CC3)C2)c1	n	n	n	n	n	n
SMILES	DNA Pol III inh	TSHR ag	HEK293 cAMP cs	YjeE inh	BRCT PPI red	BRCT PPI green
CCNC(=O)C1CC(=O)N(Cc2ccc3c(c2)OCO3)C(=Nc2ccc(OCC)cc2)S1 (configuration not stated)	n	31.6µM	n	n	n	n
O=C(Nc1nccs1)c1c(O)c2cccc3c2n(c1=O)CCC3	n	u	1.3µM	n	n	n
COc1cccc(C(=O)Nc2c(C(N)=O)oc3ccccc23)c1	n	u	u	n	n	n
Cc1occc1-c1nnc(SCC(=O)Nc2ccccc2)n1Cc1ccccc1	n	u	u	n	n	n
Cc1ccc(C(=O)CSc2nnc(COc3cccc(C)c3)o2)cc1	n	u	u	n	n	n
CCCC[C@@H]1CN2[C@H](c3ccc(Br)cc3)[C@H](C)CC[C@H]2C(=O)O1	x	u	u	x	n[15.4 µM]	n[15.4 µM]
C=CCn1c(C)cc(C(=O)CSc2nc3ccccc3c(=O)[nH]2)c1C	n	u	25.1µM	n	n	n
COc1ccc(NC(=O)CSc2nnc(-c3ccoc3C)n2CCc2ccccc2)cc1	n	25µM	n	n	n	n
COc1ccc(C(c2nnnn2C2CCCC2)N2CCc3ccccc3C2)cc1OC (configuration not stated)	n	u	7.9µM	n	n	n
CC(=O)CSCc1ccccn1	n[11.4 µM]	x	n[11.4 µM]	n	n[15.4 µM]	n[15.4 µM]
CC(=O)N1CCC2(CC1)CN(Cc1ccccc1)C2	n	n	n	n	n	n
CCCOc1nc2c(c(=O)n(C)c(=O)n2C)n1Cc1cccc2ccccc12	n	u	31.6µM	n	n	n
OCC1OC(n2cnc3c(Cl)nc(Cl)nc32)C(O)C1O (configuration not stated)	x	x	x	x	n	n
CCCCOc1ccc(S(=O)(=O)n2c(C)nc3ccccc32)cc1	n[11.4 µM]	u	3.16µM	n	n	n
Nc1ncnc2c1ncn2[C@@H]1O[C@@H](COP(=O)(O)OP(=O)(O)OP(=O)(O)OP(=O)(O)OC[C@@H]2O[C@@H](n3cnc4c(N)ncnc43)[C@@H](O)[C@H]2O)[C@H](O)[C@@H]1O	n	n	n	50µM	n	n
Cc1nnsc1NC(=O)OCC(C)C	n	u	12.6µM	n	n	n
COc1ccc(C2C(=O)N(C3CCCCC3)CC(=O)N2Cc2ccc3c(c2)OCO3)cc1 (configuration not stated)	n	n	n	n	n	n
COC(=O)C1=C(C)N(C)C(C)=C(C(=O)OC)C1c1ccncc1	n	n	n	n	n	n
N#Cc1c(SCc2ccccc2)nc(N2CCOCC2)c2c1CCCC2	n[11.4 µM]	n[11.4 µM]	n[11.4 µM]	n	n	n
CCC1=C2CC[C@H]3C(=O)N(c4ccccc4)C(=O)[C@H]3[C@H]2[C@@]2(Cc3ccccc3)C(=NCCOC)OC(=O)N2C1=O	x	x	x	x	n	n
Cc1ccc2oc(=O)n(Cc3ccccc3OC(C)C)c2c1	n	u	25.1µM	n	n	n
Nc1ccc(O)c(C(=O)O)c1	16µM!	n	n	n	u	n

Bioassay records (PubChem)
